The target of test [1] is Alpha-galactosidase A (Homo sapiens) (UniProt P06280). The test can be described thus: Counterscreen for Glucocerebrosidase Inhibitors: qHTS Assay for Human alpha-Galactosidase at pH 4.5 (AID 992). Also: 0% is about no effect. The essentials:
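Each compound is preincubated briefly with 2 nM enzyme before substrate addition (80 uM); plates then sit 20 min at ambient temperature, are quenched with 1M NaOH/1M glycine, and read fluorometrically.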
On the technique in general: A counterscreen serves to expose hits that act by an unwanted route or on another target.

Test [2] concerns the target alpha-glucosidase (Oryza sativa, rice) (UniProt Q653V4). The test can be described thus: Counterscreen for Glucocerebrosidase Inhibitors: qHTS Assay for Rice alpha-Glucosidase at pH 5.0 (AID 997).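 Also: 0% = full activity with enzyme and -100% = basal without enzyme.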 The essentials: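 Endpoint fluorogenic assay at pH 5.0: compounds (0.7 nM to 77 uM) titrated against 4 nM rice enzyme and 400 uM 4-MU-alpha-glucoside for 20 min at room temperature; NaOH/glycine stop, read ex 365/em 440 nm, Hill-fitted AC50.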

The target of test [3] is DNA repair nuclease/redox regulator APEX1 (Homo sapiens) (UniProt P27695). The test can be described thus: qHTS Validation Assay for Inhibitors of the Human Apurinic/apyrimidinic Endonuclease 1 (APE1) (AID 1705; also: potency is read from the fitted curve at half-maximal effect;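 as to activity change, negative = inhibition: TAMRA fluorescence gain over two minutes as APE1 cuts a quenched THF abasic duplex; % is scaled to controls: 0 for no effect and ±100 for the full control effect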). The essentials: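 qHTS, 1536-well. APE1 + cpd 15 min RT → 50 nM TAMRA/BHQ-2 THF-abasic dsDNA substrate → kinetic fluorescence, 3 reads/60 s; delta(read3−read1) = reaction progress. No-enzyme buffer = negative control.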
On the technique in general: Quantitative high-throughput screening tests each substance at several concentrations.

The nature of test [4]: qHTS Assay for Lipid Storage Modulators (AID 1519; calls by dose curve; as to activity change, negative = inhibition: % is scaled to controls: 0 for no effect and ±100 for the full control effect). The conditions noted are these: Drosophila S3 cells, BODIPY lipid droplet/cell ratio, laser cytometry, cells loaded with oleic acid. In outline:
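Cells seeded at 5,000 per well were treated with compounds over a concentration series and loaded with oleic acid (400 uM, as added). Lipid droplet fluorescence (488 nm excitation, 500-530 nm channel) was read by laser-scanning cytometry and normalized to 20 uM Triacsin C.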

A short description of test [5]: Cell Viability - LYMP2-002 (AID 977). Also: potency is read from the fitted curve at half-maximal effect. In outline: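 Human lymphoblastoid cells, 2500/well, complete medium; 5 h 37 C settle; compound 24 h 37 C; CellTiter-Glo, 30 min RT; luminescence. Decrease in ATP = cytotoxicity; AC50 via Hill equation.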
Test [6] in a line: Cell Viability - LYMP2-006 (AID 978). Also: nearly all actives have a fitted effect of over 60% in size. Also: potency is read from the fitted curve at half-maximal effect. The essentials:
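Cells are seeded at 2500 per well and rested 5 hr at 37 C. Compounds are added across a concentration series for 24 hr at 37 C, after which ATP is quantified by luciferase luminescence.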

A short description of test [7]: Cell Viability - LYMP2-007 (AID 979).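 Also: cells exposed to compound for 24 h before reading; nearly all actives have a fitted effect of over 60% in size.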 Also: potency is read from the fitted curve at half-maximal effect. The essentials: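 AC50 values come from Hill-equation fits of luminescent intracellular ATP (CellTiter-Glo, 30 min, room temperature) following 24 h compound exposure at 37 C. Cells: LYMP2-007 lymphoblastoid line, 2500 per well, in complete culture medium.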
Test [8] can be described thus: Cell Viability - LYMP2-008 (AID 980). Also: nearly all actives have a fitted effect of over 60% in size. Also: potency is read from the fitted curve at half-maximal effect. In outline: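 Cytotoxicity determined from ATP-dependent luciferase luminescence (CellTiter-Glo) following 24 h compound exposure of human lymphoblastoid LYMP2-008 cells at 37 C. Concentration-response data fitted to the Hill equation to give AC50.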
A short description of test [9]: Cell Viability - LYMP2-010 (AID 981). Also: nearly all actives have a fitted effect of over 55% in size. Also: potency is read from the fitted curve at half-maximal effect. The essentials: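 CellTiter-Glo ATP luminescence measured cytotoxicity after 24 h compound exposure at 37 C. LYMP2-010 cells were seeded at 2500/well, with tetraoctylammonium bromide as control; concentration-response curves gave AC50 values by the Hill equation.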
A short description of test [10]: Cell Viability - LYMP2-012 (AID 982).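 Also: cellular ATP by luciferase luminescence where a drop means cytotoxicity; cells exposed to compound for one day before reading; nearly all actives have a fitted effect of over 55% in size.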 Also: potency is read from the fitted curve at half-maximal effect.
A short description of test [11]: Cell Viability - LYMP2-014 (AID 983). Also: nearly all actives have a fitted effect of over 50% in size. Also: potency is read from the fitted curve at half-maximal effect. The essentials:
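Intracellular ATP loss, read by luciferase luminescence, measures acute cytotoxicity after 24 h compound exposure of lymphoblastoid LYMP2-014 cells (2500/well, 37 C). Concentration-response data fitted to the Hill equation for AC50.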

Test [12] can be described thus: Cell Viability - LYMP2-016 (AID 984). Also: nearly all actives have a fitted effect of over 55% in size. Also: potency is read from the fitted curve at half-maximal effect. The essentials: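 Cells were seeded at 2500 per well and rested 5 hr before a 24 hr compound exposure at 37 C. Viability was then gauged as cellular ATP by luciferase luminescence, with AC50 values fitted to the Hill equation.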
Test [13] is described as follows: Cell Viability - LYMP2-018 (AID 985). Also: nearly all actives have a fitted effect of over 50% in size. Also: potency is read from the fitted curve at half-maximal effect. In outline: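 Viability read as CellTiter-Glo luminescence (cellular ATP) after 24 hr compound exposure at 37 C of 2500 LYMP2-018 lymphoblastoid cells/well, pre-plated 5 hr. Hill-equation modelling gave AC50.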
A short description of test [14]: Cell Viability - LYMP2-020 (AID 986). Also: nearly all actives have a fitted effect of over 55% in size. Also: potency is read from the fitted curve at half-maximal effect. In outline: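 Cytotoxicity in qHTS format: luminescent ATP readout from CellTiter-Glo after 24 h compound exposure at 37 C in complete medium. LYMP2-020 lymphoblastoid cells were seeded at 2500/well; concentration-response data fitted to the Hill equation for AC50.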
A short description of test [15]: Cell Viability - LYMP2-022 (AID 987). Also: nearly all actives have a fitted effect of over 55% in size. Also: potency is read from the fitted curve at half-maximal effect. The essentials: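 Cytotoxicity read as decreased cellular ATP (CellTiter-Glo luminescence, 30 min room temperature) after 24 hours compound exposure of 2500 lymphoblastoid LYMP2-022 cells/well at 37 C. Concentration-response data fitted with standard Hill equation for AC50.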
The nature of test [16]: Cell Viability - LYMP2-024 (AID 988). Also: nearly all actives have a fitted effect of over 60% in size. Also: potency is read from the fitted curve at half-maximal effect. In outline:
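Cytotoxicity was taken as a decrease in ATP (CellTiter-Glo luminescence) after 24 hr compound exposure at 37 C of LYMP2-024 lymphoblastoid cells, 2500 cells/well. Concentration-response data were fitted to the Hill equation to give AC50.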

Test [17] is described as follows: Cell Viability - LYMP2-026 (AID 989). Also: nearly all actives have a fitted effect of over 50% in size. Also: potency is read from the fitted curve at half-maximal effect. In outline: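 Cytotoxicity read as ATP-dependent luminescence (CellTiter-Glo, 30 min room temperature) after 24 h compound treatment at 37 C. LYMP2-026 lymphoblastoid line seeded at 2500 cells/well; AC50 derived by standard Hill equation.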
Test [18] can be described thus: Cell Viability - LYMP1-002 - Assay at 24 hr (AID 993). Also: potency is read from the fitted curve at half-maximal effect. The essentials:
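qHTS cytotoxicity at 24 h: CellTiter-Glo ATP luminescence in lymphoblastoid line LYMP1-002 incubated with compound at 37 °C. Concentration-response modeled with the Hill equation for AC50; tetraoctylammonium bromide served as positive control.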

Test [19] in a line: Cell Viability - LYMP1-002 - Assay at 40 hr (AID 994). Also: nearly all actives have a fitted effect of over 60% in size. Also: potency is read from the fitted curve at half-maximal effect. In outline:
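Cytotoxicity was read as loss of cellular ATP (CellTiter-Glo luminescence) after 40 hr compound exposure at 37 C of 2500 LYMP1-002 lymphoblastoid cells per well. Concentration-response data were fitted with the standard Hill equation to give AC50.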

Where [20] appears, read: measured here: cell count channel max response.
Where [21] appears, read: measured here: lipid channel max response.

The structures appear in SMILES notation. “And” between values parts separate entries of the source, which are not always exact repeats. Equal values may be shown once. Inconclusive results are not listed. The source made the active and inactive calls. Unless noted, calls follow the shape of the dose curve; as a rule, active = well fitted curve in the direction sought with a large enough effect; inconclusive = small, poorly fitted or top-dose-only effect, or another doubt; inactive = no such curve, though single readings can be large; an effect the other way counts as inactive or inconclusive.

Sequence of Alpha-galactosidase A (Homo sapiens) (P06280 whole entry, looked up): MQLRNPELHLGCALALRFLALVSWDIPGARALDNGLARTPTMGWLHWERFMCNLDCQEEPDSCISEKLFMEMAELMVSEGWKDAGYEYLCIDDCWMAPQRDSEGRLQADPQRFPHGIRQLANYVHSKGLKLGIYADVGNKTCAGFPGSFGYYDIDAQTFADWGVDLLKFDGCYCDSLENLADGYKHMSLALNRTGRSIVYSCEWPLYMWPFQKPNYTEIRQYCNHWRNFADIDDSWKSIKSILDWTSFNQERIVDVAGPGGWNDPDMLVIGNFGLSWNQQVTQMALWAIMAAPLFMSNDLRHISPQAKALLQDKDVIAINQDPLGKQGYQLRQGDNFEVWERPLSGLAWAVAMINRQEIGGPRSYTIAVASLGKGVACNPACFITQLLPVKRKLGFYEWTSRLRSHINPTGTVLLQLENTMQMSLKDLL
Sequence of DNA repair nuclease/redox regulator APEX1 (Homo sapiens) (P27695 whole entry, looked up): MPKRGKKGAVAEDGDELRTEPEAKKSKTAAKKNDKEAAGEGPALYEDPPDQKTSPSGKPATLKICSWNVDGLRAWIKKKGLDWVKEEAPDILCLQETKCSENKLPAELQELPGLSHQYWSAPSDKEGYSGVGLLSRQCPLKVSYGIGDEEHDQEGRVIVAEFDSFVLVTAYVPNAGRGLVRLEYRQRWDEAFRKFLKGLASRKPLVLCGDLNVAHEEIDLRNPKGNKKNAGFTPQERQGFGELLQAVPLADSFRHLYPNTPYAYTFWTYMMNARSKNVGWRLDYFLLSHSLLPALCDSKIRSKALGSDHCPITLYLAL

`CC(C)c1ccc2c(c1)c(SC(C)(C)C)c(CC(C)(C)C(=O)O)n2Cc1ccc(Cl)cc1`: the molecule was called inactive in test [1] and in test [2]. Moreover, in test [3], the Potency was 39.8 µM (active).
For `NNc1nncc2ccccc12`, the molecule was called inactive in [1] and in test [2]. In test [3], the Potency entry was “inactive”.
Consider `CC(=O)O[C@H]1C(=O)[C@@]2(C)C([C@H](OC(=O)c3ccccc3)[C@]3(O)C[C@H](OC(=O)[C@H](O)[C@@H](NC(=O)c4ccccc4)c4ccccc4)C(C)=C1C3(C)C)[C@]1(OC(C)=O)CO[C@@H]1C[C@@H]2O` (some centres not stated), for which, in [4] (at 57.5 µM (top of the series)), the activity change, negative = inhibition was -1.06% (inactive). Moreover, the max response is -13.9% in [4] (setting [20]) and -15.5% in test [4] (setting [21]). In addition, in test [3], the Potency entry was “inactive”.
As to `NCCCCNCCCN`, the result in test [1] and in test [2] was inactive. Further, the activity change, negative = inhibition in [4] (at 57.5 µM (top of the series)) is 0.755% (inactive). Besides, the max response was found to be 7.14% in [4] (setting [20]) and 8.54% in test [4] (setting [21]). The Potency entry in test [3] is “inactive”.
On to `CNC[C@H](O)c1ccc(O)c(O)c1`, for which the molecule was classed as inactive in test [1] and in [2]. In addition, the Potency entry in [3] is “inactive”.
For the molecule `CC(=O)Nc1ccc(O)cc1`, the Potency entry in test [5], in [6], in test [7], in test [8], in test [9] and in test [10] was “inactive” throughout. Besides, the Potency result in test [11], in [12], in test [13], in [14], in [15] and in test [16] was “inactive” throughout. In addition, the Potency result in test [17], in test [18] and in test [19] was “inactive” throughout. The activity change, negative = inhibition is -2.03% (inactive) in test [4] (at 25.7 µM (top of the series)); -1.72% (inactive) and 6.64% (inactive) in test [4] (at 57.5 µM (top of the series)). Besides, the max response in [4] (setting [20]) is -12.5% and -9.7% and 2.35%; in test [4] (setting [21]) it was -12.8% and -10.2% and 7.7%.
For `CCCCC(CC)COC(=O)C(C#N)=C(c1ccccc1)c1ccccc1` (configuration not stated), the Potency result in test [5], in [6], in [7], in test [8], in [9] and in test [10] was “inactive” each time. Moreover, the Potency result in test [11], in test [12], in [13], in [14], in test [15] and in test [16] was “inactive” in each case. The Potency result in test [17], in test [18] and in [19] was “inactive” throughout.
Consider `CCOc1cc(CC(=O)N[C@@H](CC(C)C)c2ccccc2N2CCCCC2)ccc1C(=O)O`, for which the activity change, negative = inhibition in test [4] (at 25.7 µM (top of the series)) is 0.216% (inactive). Moreover, the max response in test [4] (setting [20]) is -5.3%; in test [4] (setting [21]), -9.52%.
For `Oc1ccc(OCc2ccccc2)cc1`, in that order: -0.0547% (inactive), -20% and -20.9%.
As to `Oc1ccc(-c2nc(-c3ccc(F)cc3)c(-c3ccncc3)[nH]2)cc1`, the call in test [1] and in [2] was inactive. Further, the Potency result in test [3] is “inactive”.
With `O=c1c(O)c(-c2ccc(O)cc2O)oc2cc(O)cc(O)c12`, the molecule was classed as inactive in [1] and in test [2]. Besides, the activity change, negative = inhibition in test [4] (at 57.5 µM (top of the series)) is 13.5% (inactive). The results for the max response in [4] (setting [20]) and in test [4] (setting [21]) were 2.76% and 19%, respectively. Besides, the Potency in [3] is 5.01 µM (active).
Turning to `CN(C)c1ccc2nc3ccc(=[N+](C)C)cc-3sc2c1`, the Potency in test [5] is 3.16 µM (active); in test [6] it was 5.01 µM (active); in [7], 7.94 µM (active); in test [8], 3.16 µM (active); in test [9], 6.31 µM (active); in [10] it was 6.31 µM (active). Also, the Potency in test [11] was 3.98 µM (active); in test [12], 3.98 µM (active); in [13] it was 7.94 µM (active); in test [14], 7.94 µM (active); in test [15] it was 6.31 µM (active); in test [16] it was 6.31 µM (active). The Potency in test [17] is 7.94 µM (active); in test [18], 10 µM (active); in test [19] it was 7.94 µM (active).
With `Nc1cc(C(Cl)=C(Cl)Cl)c(S(N)(=O)=O)cc1S(N)(=O)=O`, the figures for the activity change, negative = inhibition in test [4] (at 25.7 µM (top of the series)) and in test [4] (at 57.5 µM (top of the series)) were -3.67% (inactive) and 2.69% (inactive), respectively. Besides, the max response is 6.94% and 7.19% in test [4] (setting [20]); 2.6% and 13.2% in test [4] (setting [21]).
As for `COc1c2occc2cc2ccc(=O)oc12`, the Potency result in test [5], in test [6], in test [7], in test [8], in [9] and in test [10] was “inactive” throughout. Also, the Potency entry in test [11], in test [12], in test [13], in test [14], in test [15] and in test [16] was “inactive” throughout. Also, the Potency entry in test [17], in [18] and in test [19] was “inactive” throughout. In addition, in [4] (at 25.7 µM (top of the series)), the activity change, negative = inhibition is 2.64% (inactive). In addition, the values for the max response in test [4] (setting [20]) and in test [4] (setting [21]) were -4.25% and 1.14%, respectively.
For the molecule `COc1ccc2cc([C@H](C)C(=O)O)ccc2c1`, the call in test [1] and in [2] was inactive. Besides, the activity change, negative = inhibition was 4.21% (inactive) and 0.227% (inactive) in test [4] (at 25.7 µM (top of the series)); 1.21% (inactive) in [4] (at 57.5 µM (top of the series)). In addition, the max response in test [4] (setting [20]) was 1.06% and -6.98% and 54.6%; in test [4] (setting [21]), 5.84% and -5.9% and 56%. Further, the Potency result in test [3] is “inactive”.

The record behind these values is PubChem BioAssay (NCATS).
